# Biological target: T1, Tyrosyl-tRNA synthetase, putative (Trypanosoma cruzi (strain CL Brener)) (UniProt Q4DSP6)
# T1 sequence (whole entry): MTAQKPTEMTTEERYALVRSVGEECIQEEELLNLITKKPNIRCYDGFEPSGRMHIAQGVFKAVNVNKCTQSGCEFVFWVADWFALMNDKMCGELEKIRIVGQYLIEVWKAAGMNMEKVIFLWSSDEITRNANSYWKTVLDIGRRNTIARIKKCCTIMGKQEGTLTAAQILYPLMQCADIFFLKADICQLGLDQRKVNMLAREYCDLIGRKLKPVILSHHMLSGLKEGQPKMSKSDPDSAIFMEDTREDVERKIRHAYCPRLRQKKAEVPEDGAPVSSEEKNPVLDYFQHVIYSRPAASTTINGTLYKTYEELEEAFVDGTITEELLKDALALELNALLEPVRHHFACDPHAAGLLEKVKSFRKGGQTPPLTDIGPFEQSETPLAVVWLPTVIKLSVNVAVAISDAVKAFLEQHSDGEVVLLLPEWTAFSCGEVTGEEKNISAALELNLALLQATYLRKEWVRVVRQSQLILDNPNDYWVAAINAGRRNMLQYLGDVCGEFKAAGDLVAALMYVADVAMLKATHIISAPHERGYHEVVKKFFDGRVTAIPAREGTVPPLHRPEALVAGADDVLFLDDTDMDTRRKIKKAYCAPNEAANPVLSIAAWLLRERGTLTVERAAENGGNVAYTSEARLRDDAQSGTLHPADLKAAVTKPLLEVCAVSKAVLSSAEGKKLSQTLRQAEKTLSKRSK
# Test: Trypanosoma cruzi tyrosyl tRNA synthetase (TcYRS) _High Tyrosine SOP; also: in the data most compounds retested in dose-response had high values
# Assay type: functional
# Parameters: scale not given: direction of the effect not stated beside the values
# Details: 30 µM
row,SMILES,Percent Effect
1,Cn1cnnc1C1CCCN(C(=O)c2cc(Cl)c3c(c2)OCO3)C1 (stereo not given),0.526%
2,NC(=O)c1ccc(S(=O)(=O)NC(=O)COc2ccc3c(c2)CCC3)cc1,3.35%
3,Cc1ccccc1N1CCN(C(=O)c2ccc[nH]2)C(C)C1 (stereo not given),1.6%
4,CC(C)c1cc(NC(=O)CN2CCC(N3CCNC3=O)CC2)on1,5.88%
5,O=S(=O)(CCNC1CCc2ncnn2C1)c1ccccc1 (stereo not given),1.96%
6,c1ccc(-c2nc(CN3CCOC(Cn4cccn4)C3)no2)cc1 (stereo not given),5.79%
7,COc1ncccc1CNC(=O)NCCNC(=O)c1ccco1,4.74%
8,c1cnc(N2CCC3(CC2)CN(CC2CC2)c2ccccc23)nc1,33.8%
9,CN(C)S(=O)(=O)N1CCN(C(=O)c2ccc3ccn(C)c3c2)CC1,2.66%
10,Cc1ccc(C(CNC(=O)NCc2cc[nH]n2)N2CCOCC2)o1 (stereo not given),2.39%
11,COCCc1noc(CN2CCCCC2Cn2cc(C)cn2)n1 (stereo not given),-3.35%
12,O=C(COCc1ccccc1)N1CCC(OCc2cccnc2)CC1,5.85%
13,CCc1n[nH]c(C2CN(C(=O)c3nc(C)ncc3Cl)CCO2)n1 (stereo not given),2.94%
14,COc1cc(CNC(=O)C2CC(=O)N(C(C)C)C2)ccn1 (stereo not given),3.35%
15,O=C(Cc1cccs1)N1CC[C@H]2[C@@H]1CCC(=O)N2c1cccnc1,3.87%
16,CS(=O)(=O)NCc1ncn2c1CN(C(=O)CC1CCCC1)CCC2,1.58%
17,CCOCC1CC2(CCN(C(=O)c3ccccc3F)CC2)CO1 (stereo not given),2.63%
18,CCn1c(C)cc(C(=O)N2CCCC(n3nc(C)nc3C)C2)c1C (stereo not given),1.44%
19,Cc1cnn(CC2CCCN2CC(=O)Nc2cc(C)nn2C)c1 (stereo not given),4.9%
20,O=C(c1ccco1)N1CCC2(CC1)C(=O)NCCN2CC1CC1,1.58%

row,SMILES,Percent Effect
1,COc1ccc(C(=O)N2C[C@@H](CN3CCOCC3)[C@@H](CO)C2)c(C)c1,1.6%
2,O=C(c1ccc(F)cc1F)N1CC[C@H](O)[C@@H](N2CCOCC2)CC1,2.12%
3,Cc1cnn(C(C)C2CC2)c1NC(=O)c1cnccn1 (stereo not given),1.6%
4,COc1ncc(C2(O)CCN(Cc3ccccc3O)CC2)c(OC)n1,6.35%
5,CC1CCCN(C(=O)c2cccc(CS(C)(=O)=O)c2)C1 (stereo not given),4.31%
6,O=C(Nc1cccnc1)[C@H]1C[C@H]2OCC[C@H]2N(C(=O)c2ccsc2)C1,4.74%
7,CCC1CN(C(=O)c2ccc(Cl)cc2O)CCN1C(C)C (stereo not given),4.79%
8,Cc1cnc(C(=O)N2CCCCC2c2[nH]ncc2S(C)(=O)=O)cn1 (stereo not given),6.35%
9,CCN1C(=O)CCCC12CCCN(C(=O)c1conc1C)C2 (stereo not given),-4.83%
10,COc1cc(C(=O)N2CCCS2(=O)=O)ccc1C,4.74%
11,Cc1ncsc1-c1nnc(C2CCN(CC3CCCCC3)CC2)o1,-3.17%
12,CCn1cnnc1CNC(=O)N1CCOCC1,2.63%
13,O=C1C(NCc2nnc3n2CCCC3)CCN1c1ccccc1 (stereo not given),3.35%
14,CC(NC(=O)CCn1cncn1)c1nnc2n1CCCCC2 (stereo not given),3.92%
15,CC(=O)N1[C@H](CN(C)C)C[C@@H]2CN(C(=O)c3cccc(F)c3)CC[C@@H]21,3.87%
16,Cc1ccc(C(N)c2cccc(S(C)(=O)=O)c2)cc1 (stereo not given),4.74%
17,COc1cccc2c1OCC(C(=O)N1CCN(S(C)(=O)=O)CC1)C2 (stereo not given),7.98%
18,Cc1ccc(C(=O)N2C[C@@H](OCC3CCOCC3)[C@H]3OCCC[C@H]32)o1,4.74%
19,CC(Cn1cccn1)NC(=O)N1CCN(Cc2cccs2)CC1 (stereo not given),2.63%
20,Cc1nc(C2CCCN(C(=O)CO)C2)cc(N2CCOCC2)n1 (stereo not given),3.72%

# Biological target: T1, Tyrosyl-tRNA synthetase, putative (Trypanosoma cruzi (strain CL Brener))
# Test: Trypanosoma cruzi tyrosyl tRNA synthetase (TcYRS) SOP
# Assay type: functional
# Parameters: scale not given: direction of the effect not stated beside the values
# Details: 30 µM
row,SMILES,Percent Effect
1,Cn1cnnc1C1CCCN(C(=O)c2cc(Cl)c3c(c2)OCO3)C1 (stereo not given),10.3%
2,NC(=O)c1ccc(S(=O)(=O)NC(=O)COc2ccc3c(c2)CCC3)cc1,10.8%
3,Cc1ccccc1N1CCN(C(=O)c2ccc[nH]2)C(C)C1 (stereo not given),9.76%
4,CC(C)c1cc(NC(=O)CN2CCC(N3CCNC3=O)CC2)on1,11.8%
5,O=S(=O)(CCNC1CCc2ncnn2C1)c1ccccc1 (stereo not given),4.71%
6,c1ccc(-c2nc(CN3CCOC(Cn4cccn4)C3)no2)cc1 (stereo not given),12.8%
7,COc1ncccc1CNC(=O)NCCNC(=O)c1ccco1,12.8%
8,c1cnc(N2CCC3(CC2)CN(CC2CC2)c2ccccc23)nc1,20%
9,CN(C)S(=O)(=O)N1CCN(C(=O)c2ccc3ccn(C)c3c2)CC1,9.76%
10,Cc1ccc(C(CNC(=O)NCc2cc[nH]n2)N2CCOCC2)o1 (stereo not given),10.8%
11,COCCc1noc(CN2CCCCC2Cn2cc(C)cn2)n1 (stereo not given),6.02%
12,O=C(COCc1ccccc1)N1CCC(OCc2cccnc2)CC1,12.2%
13,CCc1n[nH]c(C2CN(C(=O)c3nc(C)ncc3Cl)CCO2)n1 (stereo not given),7.06%
14,COc1cc(CNC(=O)C2CC(=O)N(C(C)C)C2)ccn1 (stereo not given),10.8%
15,O=C(Cc1cccs1)N1CC[C@H]2[C@@H]1CCC(=O)N2c1cccnc1,7.5%
16,CS(=O)(=O)NCc1ncn2c1CN(C(=O)CC1CCCC1)CCC2,-2.56%
17,CCOCC1CC2(CCN(C(=O)c3ccccc3F)CC2)CO1 (stereo not given),7.69%
18,CCn1c(C)cc(C(=O)N2CCCC(n3nc(C)nc3C)C2)c1C (stereo not given),10.8%
19,Cc1cnn(CC2CCCN2CC(=O)Nc2cc(C)nn2C)c1 (stereo not given),16.5%
20,O=C(c1ccco1)N1CCC2(CC1)C(=O)NCCN2CC1CC1,-2.56%

row,SMILES,Percent Effect
1,COc1ccc(C(=O)N2C[C@@H](CN3CCOCC3)[C@@H](CO)C2)c(C)c1,9.76%
2,O=C(c1ccc(F)cc1F)N1CC[C@H](O)[C@@H](N2CCOCC2)CC1,7.5%
3,Cc1cnn(C(C)C2CC2)c1NC(=O)c1cnccn1 (stereo not given),4.88%
4,COc1ncc(C2(O)CCN(Cc3ccccc3O)CC2)c(OC)n1,20%
5,CC1CCCN(C(=O)c2cccc(CS(C)(=O)=O)c2)C1 (stereo not given),22.9%
6,O=C(Nc1cccnc1)[C@H]1C[C@H]2OCC[C@H]2N(C(=O)c2ccsc2)C1,12.8%
7,CCC1CN(C(=O)c2ccc(Cl)cc2O)CCN1C(C)C (stereo not given),9.76%
8,Cc1cnc(C(=O)N2CCCCC2c2[nH]ncc2S(C)(=O)=O)cn1 (stereo not given),12.5%
9,CCN1C(=O)CCCC12CCCN(C(=O)c1conc1C)C2 (stereo not given),-5%
10,COc1cc(C(=O)N2CCCS2(=O)=O)ccc1C,10.3%
11,Cc1ncsc1-c1nnc(C2CCN(CC3CCCCC3)CC2)o1,5%
12,CCn1cnnc1CNC(=O)N1CCOCC1,0%
13,O=C1C(NCc2nnc3n2CCCC3)CCN1c1ccccc1 (stereo not given),13.2%
14,CC(NC(=O)CCn1cncn1)c1nnc2n1CCCCC2 (stereo not given),18.8%
15,CC(=O)N1[C@H](CN(C)C)C[C@@H]2CN(C(=O)c3cccc(F)c3)CC[C@@H]21,0%
16,Cc1ccc(C(N)c2cccc(S(C)(=O)=O)c2)cc1 (stereo not given),5.13%
17,COc1cccc2c1OCC(C(=O)N1CCN(S(C)(=O)=O)CC1)C2 (stereo not given),17.1%
18,Cc1ccc(C(=O)N2C[C@@H](OCC3CCOCC3)[C@H]3OCCC[C@H]32)o1,15.4%
19,CC(Cn1cccn1)NC(=O)N1CCN(Cc2cccs2)CC1 (stereo not given),12.8%
20,Cc1nc(C2CCCN(C(=O)CO)C2)cc(N2CCOCC2)n1 (stereo not given),14.6%
